Assay outcomes deposited in PubChem by National Center for Advancing Translational Sciences (NCATS).
Sampled rows, rich in hits. Any-hit rate of the full collection: about 6.2%.
Marburg entry inh: blocks Marburg virus binding to or entry into cells; Marburg virus pseudotyped entry inhibition, cell reporter; Potency, µM (highest dose often 37.8 µM), without a hit: at the highest dose activity change, negative = inhibition, usual class: inhibitors; 300,000 compounds, 1.8% hits; calls by dose curve; tested in HEK293 cells; note: potency is the fitted concentration of half-maximal effect
LASV entry inh: Lassa virus entry inhibition; 300,000 compounds, 1.2% hits; Lassa virus pseudotype entry inhibition, cell reporter; AID 540256; Potency, µM (doses to about 37.9 µM), for inactives: top-dose activity change, negative = inhibition, most hits filed as inhibitors; calls by dose curve; tested in HEK293 cells; note: potency is the fitted concentration of half-maximal effect; nearly all actives have a fitted effect of over 50% in size
HCMV antiviral: blocks human cytomegalovirus replication | HFF cells, HCMV-luciferase reporter, 72 h; stronger effect = lower value | activity change, negative = inhibition, % at 57.5 µM | 410,000 compounds, 4.5% hits | AID 1259415; in the data active = activity change below about -60%; inconclusive = no clear call, values can overlap the other calls; inactive = above about -39%
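Two-dose cell screen: HFF monolayers treated with compounds and infected with luciferase-expressing HCMV at 1 PFU/cell, 72 h at 37C, then lysed for luciferase measurement.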
FMDV antiviral: foot and mouth disease virus antiviral activity; FMDV antiviral cell-based qHTS; Potency, µM (doses to about 57.9 µM), without a hit: top-dose activity change, negative = inhibition, most hits filed as inhibitors; 410,000 compounds, 1.2% hits; AID 1159524; calls by dose curve; tested in HEK293T cells; note: read-out not given here; potency is the fitted concentration of half-maximal effect; nearly all actives have a fitted effect of over 45% in size
Numbers without * were called inactive; ? = inconclusive; . = no result shown; [ ] = remark or other dose. % is set by controls: 0 for no effect and ±100 for the full control effect.

SMILES	Marburg entry inh	LASV entry inh	HCMV antiviral	FMDV antiviral
O=C(NCC1CC1)c1cnc(N2CCN(Cc3cccc(F)c3)C2=O)s1	.	.	-99*	.
Cc1cccc(N2CCN(C(=O)c3cn4ccccc4n3)CC2C)c1 (stereo not given)	?	-5%[46.1 µM]	-62*	?
COc1ccc(/C=N\NC(=O)c2c(C)nc3ccc(Br)cn23)cc1	-9%	?	-69*	12%
O=S(=O)(c1ccccc1)N1N=C(c2ccc(Cl)cc2)CC1c1ccco1 (stereo not given)	10µM*	?	-33	0%
O=C1c2ccc([N+](=O)[O-])cc2C(=O)N1c1ccc(Cl)cn1	.	.	-10	-15%
Cc1c(Cl)cccc1NC(=S)NC1CCN(Cc2ccccc2)CC1	16µM*	?	-91*	0%
COc1ccc(N2CCN(C(=O)CCCn3c(=O)[nH]c4ccsc4c3=O)CC2)cc1	2%	.	-9	-16%
O=C(Nc1ccccc1Br)C1CCN(S(=O)(=O)c2cccs2)CC1	?	3%	-75*	-28%
COc1ccc(C2=C(Nc3ccc(Br)c(C)c3)c3ccccc3C2=O)cc1	-16%[46.1 µM]	-5%[46.1 µM]	5	28µM*
CCCCCCCCCCOC(=O)Cn1c(COc2ccc(OC)cc2)[n+](C)c2ccccc21	3.2µM*	?	.	?
Cc1ccc(OCC(=O)Nc2ccc(S(=O)(=O)Nc3ncccn3)cc2)c(C(C)(C)C)c1	.	-3%[46.1 µM]	2	-25%
CC(=O)N(C(C)=O)c1ncc2c([nH]c3ccccc32)c1C#N	?	-14%	-77*	-2%
COc1ccc(F)cc1C(=O)C1CCCN(Cc2cccn2-c2ccccn2)C1 (stereo not given)	?	10µM*	?	-29%
Cc1cccc(NC(=O)CSc2nc3ccccc3nc2N2CCC(C)CC2)c1	1.1µM*	?	-88*	-13%
COc1cc(C=c2c3ccccc3n3c2cc(-c2ccccc2)[n+]3C)cc(OC)c1OC	?	14µM*	-101*	?
Cc1cc(NCCCn2ccnc2)n2ncc(-c3ccccc3)c2n1	?	4.5µM*	.	-4%
CCn1c2ccc(F)cc2c2nnc(NN)nc21	-2%	-7%	-1	-8%
Oc1ccc(C[C@H]2CN([C@@H](Cc3ccc(O)cc3)CN3CCC[C@@H]3CN3C(=S)NC[C@@H]3Cc3ccccc3)C(=S)N2CC2CCCCCC2)cc1	.	.	-97*	-7%
Cc1cccc(Cn2c(=O)n(CCc3ccccc3)c(=O)c3sc4ccccc4c32)c1	-4%[46.1 µM]	25%[46.1 µM]	-95*	1%
COc1ccc(C2=Nn3c(nnc3-c3ccccc3Cl)SC2)cc1OC1CCOC1 (stereo not given)	.	.	20	33%
C[C@@H]1CN([C@H](C)CO)C(=O)c2c(c3ccccc3n2C)-c2ccccc2CO[C@H]1CN(C)Cc1ccccc1	.	.	-11	-19%
O=C(Nc1cccc(C(F)(F)F)c1)c1csc([C@@H]2C[C@H](O)[C@@H](CO)O2)n1	.	.	-15	-10%
CC(C)OC(=O)CCCCCN1C(=O)CSC1=S	-5%	3%	-17	-23%
CCCCN1C(C(=O)c2ccccc2)=C(OC(C)=O)c2ccccc2S1(=O)=O	?	?	-108*	?
CC1CCCC(C)N1/N=C/c1cccc(Br)c1 (stereo not given)	-2%	15%	-22	18%
SMILES	Marburg entry inh	LASV entry inh	HCMV antiviral	FMDV antiviral
Cc1ccc(/C=C/C(=O)Nc2ccc3nc(N4CCC(C)CC4)cc(C)c3c2)cc1	2%[46.1 µM]	2%[46.1 µM]	-23	?
CCNc1nc(NCC)n2c(SC(C(=O)Nc3cc(C)ccc3C)c3ccccc3)nnc2n1 (stereo not given)	2%	-6%	23	?
COc1cccc(NS(=O)(=O)c2c(C)n(C)c(=O)n(C)c2=O)c1	.	.	-70*	2%
CCC(=NCCN1CCOCC1)c1c(O)n(-c2ccccc2C)c(=O)[nH]c1=O	5%[46.1 µM]	-5%	22	13%
C[C@H]1[C@@H](NC(=O)Nc2ccc3c(c2)OCO3)CC[C@@]23CCCN2C(=O)CCC[C@@H]13	.	.	-92*	.
CCOc1ccc(C(c2c(O)cc(C)n(CCOC)c2=O)N2CCN(c3ccc(F)cc3)CC2)cc1 (stereo not given)	.	-11%[46.1 µM]	8	0%
O=C(CSc1n[nH]c(=O)n1C1CC1)Nc1cc(Cl)ccc1Oc1ccccc1	8.2µM*	?	0	14µM*
COc1ccccc1N1CCN(c2csc3ccc(Cl)cc3c2=O)CC1	.	0%[46.1 µM]	13	13%
COc1ccc2cc(C(=O)C3CCCN(C(=O)CSc4nnc(C)o4)C3)ccc2c1 (stereo not given)	?	-23%[46.1 µM]	-66*	-23%
Cc1ccc(C(=O)C[n+]2ccc(Cc3ccccc3)cc2)cc1	?	?	-88*	-17%
Cc1ccc(-c2c[n+](Cc3cccc(Cl)c3)c3n2CCC3)cc1	?	?	-86*	?
O=c1ccn([C@@H]2O[C@H](COP(=O)(O)O)[C@@H](O)[C@H]2O)c(=O)[nH]1	.	.	.	-17%
O=C(NNC(=S)NC(=O)c1ccc(Br)cc1)c1cccc([N+](=O)[O-])c1	.	.	-105*	-13%
COc1ccc(C2=Nn3c(nnc3-c3ccc(OC)cc3)SC2)cc1	?	1.3µM*	-101*	?
COc1ccc(CN2CCCC(n3cc(C(=O)N4CCCCC4)nn3)C2)cc1OC (stereo not given)	.	.	.	13%
COc1ccccc1NC(=O)c1ccc(NC(=O)COC(=O)C2(C)CC2(Cl)Cl)cc1 (stereo not given)	-32%	-18%	-13	35µM*
COc1ccc(C(=O)C2CCCN(Cc3cccn3-c3ccccn3)C2)c(OC)c1 (stereo not given)	?	?	-67*	?
Cc1cc(C)c2nc(-c3ccccn3)cc(C(=O)NCCc3ccc(S(N)(=O)=O)cc3)c2c1	-15%[46.1 µM]	-1%[46.1 µM]	3	14%
COc1ccc(C(CC(=O)c2ccccc2)CC(=O)c2ccccc2)cc1	?	-29%[46.1 µM]	3	1%
COc1ccc([C@H]2c3cc(OC)c(OC)cc3C[C@@H](C)[C@@H]2C)cc1OC	.	.	.	-14%
CCOc1ccc(S(=O)(=O)N2CCN(C(=O)c3cc(S(=O)(=O)N4CCOCC4)ccc3C)CC2)cc1	-6%	-4%	-2	-28%
CCN1/C(=C\c2ccc3cc(C)ccc3[n+]2CC)Sc2cc(C)c(C)cc21	?	.	-97*	?
CCc1ccccc1NC(=O)NCc1ccc2c(c1)CCN2C(=O)c1ccccc1	.	18%[46.1 µM]	23	-23%
Fc1ccccc1CNc1ncnc2sccc12	?	-28%[46.1 µM]	-15	?
Cc1ccc(C(=O)N2CCn3c(nnc3C(=O)NCC3CC3)C2)cc1F	.	.	-9	.
SMILES	Marburg entry inh	LASV entry inh	HCMV antiviral	FMDV antiviral
COc1ccc(N2C(=O)/C(=C/c3ccc(C)o3)C(=O)NC2=S)c(OC)c1	.	.	11	20µM*
O=c1oc2ccccc2c(Cl)c1CN1CCCCC1	.	.	-64*	?
COc1ccc(CC(=O)Nc2cccc(-c3ccc4nnc(C)n4n3)c2)cc1	?	13%[46.1 µM]	72	-25%
Cc1cc(C)cc(NC(=O)c2ccc(NC3=NC4CS(=O)(=O)CC4S3)cc2)c1 (stereo not given)	.	.	-27	7%
Cc1ccc(CNC(=O)O[C@H]2CC[C@@]34CCCN3C(=O)CCC[C@H]4[C@H]2Cc2ccccc2)o1	.	.	-23	.
O=C(CNc1cccc(S(=O)(=O)N2CCCC2)c1)Nc1ccc(C(F)(F)F)cc1	?	?	-69*	-27%
